This note sets out measurements from PubChem BioAssay (EPA / NIEHS).

Each structure is given as a SMILES string. Results filed as inconclusive are left out. Active and inactive are the calls of the source. How the source made its calls: active means hit-call score of the fitted dose curve at least 0.9, where 1 is the maximum; inconclusive means response in the unintended direction; inactive means score below 0.9.

human Adrenergic, Alpha 2c Receptor (Adra2C), ADRA2C (gene 152), sequence (P18825 whole entry, looked up): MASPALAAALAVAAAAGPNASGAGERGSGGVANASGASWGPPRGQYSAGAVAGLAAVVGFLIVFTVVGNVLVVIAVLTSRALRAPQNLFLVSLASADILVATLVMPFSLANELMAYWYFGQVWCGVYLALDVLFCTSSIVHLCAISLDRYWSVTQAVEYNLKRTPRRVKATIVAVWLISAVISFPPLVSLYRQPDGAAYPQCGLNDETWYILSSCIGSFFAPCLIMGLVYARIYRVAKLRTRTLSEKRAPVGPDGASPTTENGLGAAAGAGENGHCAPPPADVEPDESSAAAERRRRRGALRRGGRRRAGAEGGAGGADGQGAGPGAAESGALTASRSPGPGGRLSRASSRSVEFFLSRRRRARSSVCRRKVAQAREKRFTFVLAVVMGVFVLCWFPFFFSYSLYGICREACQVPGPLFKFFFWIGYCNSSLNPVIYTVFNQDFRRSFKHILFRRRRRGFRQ
human Adrenergic, Beta 1 Receptor (Adrb1), ADRB1 (gene 153), sequence (P08588 whole entry, looked up): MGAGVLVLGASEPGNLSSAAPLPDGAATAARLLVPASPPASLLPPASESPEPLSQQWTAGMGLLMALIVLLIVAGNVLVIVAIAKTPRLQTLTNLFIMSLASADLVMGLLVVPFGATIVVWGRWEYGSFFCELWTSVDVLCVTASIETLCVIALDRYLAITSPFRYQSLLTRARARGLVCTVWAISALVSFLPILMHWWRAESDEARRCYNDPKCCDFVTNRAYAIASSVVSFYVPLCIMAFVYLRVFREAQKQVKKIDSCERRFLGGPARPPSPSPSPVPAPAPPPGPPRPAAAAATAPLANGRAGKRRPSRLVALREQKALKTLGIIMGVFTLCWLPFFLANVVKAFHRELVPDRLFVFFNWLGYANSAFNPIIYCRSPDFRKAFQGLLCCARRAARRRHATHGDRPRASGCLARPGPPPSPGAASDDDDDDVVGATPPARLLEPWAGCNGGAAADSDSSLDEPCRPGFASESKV

The first assay addresses human Adrenergic, Beta 1 Receptor (Adrb1), ADRB1 (gene 153) (UniProt P08588). Kind of assay: NVS_GPCR_hAdrb1: NovaScreen (NVS) G Protein-Coupled Receptor Assay for human Adrenergic, Beta 1 Receptor (Adrb1) (AID 2283258). Here is the method: NVS_GPCR_hAdrb1 is a biochemical, single-readout assay that uses extracted gene-proteins from Human neuroepithelioma cells in a cell-free assay. Measurements were taken 2 hours after chemical dosing in a 96-well plate.NVS_GPCR_hAdrb1 is one of one assay component(s) measured or calculated from the NVS_GPCR_hAdrb1 assay. It is designed to make measurements of radioligand binding, a form of binding reporter, as detected with scintillation counting signals by Filter-based radiodetection technology.Data from the assay component NVS_GPCR_hAdrb1 was analyzed into 1 assay endpoint. This assay endpoint, NVS_GPCR_hAdrb1, was analyzed in the positive analysis fitting direction relative to DMSO as the negative control and baseline of activity. Using a type of binding reporter, loss-of-signal activity can be used to understand changes in the binding as they relate to the gene ADRB1. Furthermore, this assay endpoint can be referred to as a primary readout, because the performed assay has only produced 1 assay endpoint. To generalize the intended target to other relatable targets, this assay endpoint is annotated to the gpcr intended target family, where the subfamily is rhodopsin-like receptor.
Binding assays used specific radioligands (tritiated, iodinated) with non-radioactive competitive displacement ligands in agonist or antagonist protocols (as indicated) and various reference compounds and inhibitors to titrate specific binding to receptors and transporters. Most enzyme assays (CYPs, kinases, phosphatases, proteases, HDACs) used recombinant protein and specific substrates (fluorescence mostly, some colorimetric and radioactive) and inhibitors, followed by a biochemical separation of substrate and product. All assays for the biochemical HTS were initially run in duplicate at a single concentration (10 uM for CYP450 assays and 25 uM for all others). […] Each assay was run with positive and negative controls, and concurrent controls on every plate. The follow-up (secondary) screen tested active chemical-pairs in concentration series, as well as a few additional assays not tested in the primary screen, some selected negative inactives, and several cases re-run in the concentration series for confirmatory purposes.
Turning to `CN1CCN(c2ccccc2/C=C2\SCCN(c3ccc(Cl)c(Cl)c3)C2=O)CC1`, the AC50 (in general, the concentration at which the activity in the assay is half-maximal) was 3.51 µM (active).
Regarding `NC(=O)N(O)[C@@H]1C=C[C@H](Oc2cccc(Oc3ccc(F)cc3)c2)C1`, the compound was called inactive.
On the same count and under the same terms, then `CCCCCCCCCCCCCCCS(=O)(=O)Oc1ccccc1`, with “inactive”.
On to `NC(=O)N1C(=O)C(C(=O)c2cc(Cl)cs2)c2cc(F)c(Cl)cc21` (stereo not drawn), for which the compound was classed as inactive.
In the case of `CCCOc1sc(C(=O)N2CCC(c3cc(CN)ccc3F)CC2)c(C)c1Br`, the AC50 is 15.2 µM (active).
The same measure, in the same setting: then `CCCCCCCCCCCCc1ccccc1S(=O)(=O)O`, with 6.83 µM (active).

Another assay deals with human Adrenergic, Alpha 2c Receptor (Adra2C), ADRA2C (gene 152) (UniProt P18825). Briefly: NVS_GPCR_hAdra2C: NovaScreen (NVS) G Protein-Coupled Receptor Assay for human Adrenergic, Alpha 2c Receptor (Adra2C) (AID 2283259). The method in brief:
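Screened first in duplicate at 25 uM, with actives then run as concentration series. Membranes from Sf9 cells were exposed for 1 h, and displacement of radioligand was counted after filtration, using DMSO as baseline.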
Regarding `CCC(=C(c1ccc(O)cc1)c1ccc(OCCN(C)C)cc1)c1ccccc1`, the concentration at half-maximal activity (AC50) was 4.42 µM (active).
The same measure, in the same setting: then `CCN(CC)CCNc1ccc(CNC=O)c2sc3ccc(OC)cc3c(=O)c12`, with 14.6 µM (active); and `Cc1oc(-c2ccccc2)nc1CCOc1ccc(C[C@H](Nc2ccccc2C(=O)c2ccccc2)C(=O)O)cc1`, with 13.6 µM (active); and `NC(=O)N1C(=O)C(C(=O)c2cc(Cl)cs2)c2cc(F)c(Cl)cc21` (stereo not drawn), with 25 µM (active).
On the same count and under the same terms, then `CCCOc1sc(C(=O)N2CCC(c3cc(CN)ccc3F)CC2)c(C)c1Br`, with 8.34 µM (active); and `CCCCCCCCCCCCc1ccccc1S(=O)(=O)O`, with 7.16 µM (active).
On to `CC[C@H](c1ccc(O)cc1)[C@@H](CC)c1ccc(O)cc1`, for which the compound was classed as inactive.
